Test results from the supplement of paper PMC10849652.
Of roughly 7,900 targets only a part is listed; those with a hit were picked by preference. About 0.6% of all pairs of compound and target were hits.

What was measured:
Assay in all cases: log2 fold change, soluble protein after heating vs DMSO (PISA); higher = thermal stabilisation; K562 cells, 10 uM, 30 min; active = over 0.2 and 3.5 SD of the protein, either way, in both replicates (recomputed)
[1] = compound: CC[C@@H]1C(=O)N(C)c2cnc(Nc3ccc(C(=O)NC4CCN(C)CC4)cc3OC)nc2N1C1CCCC1
In short: (§1)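 Quantification of soluble protein used TMTpro 16plex LC-MS/MS, with channel sums equalised. Samples were the supernatant after 21,000xg for 90 min of pooled aliquots from K562 cells (2×10^6 cells/mL) treated with 10 μM compound for 30 min, heated for 3 min over 48°C-58°C, and extracted in PBS with 0.5% NP-40 at 4°C. Values, from duplicates, describe thermal stability against control samples on a log2 fold-change scale.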

volasertib = compound: CC[C@@H]1C(=O)N(C)c2cnc(Nc3ccc(C(=O)N[C@H]4CC[C@H](N5CCN(CC6CC6)CC5)CC4)cc3OC)nc2N1C(C)C [volasertib]
In short: as §1

[2] = compound: CC[C@H](C)N1C=C(C2=C(C=C(C=C21)C3=CN=C(C=C3)N4CCNCC4)C(=O)NCC5=C(C=C(NC5=O)C)C)C
In short: as §1

epoxomicin = compound: CC[C@H](C)[C@@H](C(=O)N[C@@H]([C@@H](C)O)C(=O)N[C@@H](CC(C)C)C(=O)[C@]1(CO1)C)NC(=O)[C@H]([C@@H](C)CC)N(C)C(=O)C [epoxomicin]
In short: as §1

[3] = compound: CCn1c(C(=O)N(C2CC2)C2CC2)cc2c3c(ncn3C)c(Nc3cc(C)n(C)n3)nc21
In short: as §1

[4] = compound: CCn1cc(-c2ccnc3[nH]c(-c4cccc(CN(C)C)c4)cc23)c(-c2ccc(NC(=O)N(C)C)cc2)n1
In short: as §1

[5] = compound: CN(C)CC(=O)Nc1ccc2[nH]c(=O)c3ccccc3c2c1
In short: as §1

rosiglitazone = compound: CN(CCOC1=CC=C(C=C1)C[C@H]2C(=O)NC(=O)S2)C3=CC=CC=N3 (racemic) [rosiglitazone]
In short: as §1

[6] = compound: CN1C2=C(C3=C1C(=O)N(N=C3)CC4=CC(=CC=C4)N)SC(=C2)S(=O)C
In short: as §1

[7] = compound: CN1CCC(CNc2ccc3ncc(-c4cccc(OC(F)(F)F)c4)n3n2)CC1
In short: as §1

saracatinib = compound: CN1CCN(CCOc2cc(OC3CCOCC3)c3c(Nc4c(Cl)ccc5c4OCO5)ncnc3c2)CC1 [saracatinib]
In short: as §1

sotrastaurin = compound: CN1CCN(c2nc(C3=C(c4c[nH]c5ccccc45)C(=O)NC3=O)c3ccccc3n2)CC1 [sotrastaurin]
In short: as §1

alvocidib = compound: CN1CC[C@H](c2c(O)cc(O)c3c(=O)cc(-c4ccccc4Cl)oc23)[C@H](O)C1 [alvocidib]
In short: as §1

Tubastatin A = compound: CN1CCc2c(c3ccccc3n2Cc2ccc(C(=O)NO)cc2)C1 [Tubastatin A]
In short: as §1

[8] = compound: CNC(=O)C1=CC=CC=C1NC2=NC(=NC=C2Cl)NC3=C(C=C(C=C3)N4CCOCC4)OC
In short: as §1

defactinib = compound: CNC(=O)c1ccc(Nc2ncc(C(F)(F)F)c(NCc3nccnc3N(C)S(C)(=O)=O)n2)cc1 [defactinib]
In short: as §1

rucaparib = compound: CNCc1ccc(-c2[nH]c3cc(F)cc4c3c2CCNC4=O)cc1 [rucaparib]
In short: as §1

[9] = compound: CNc1nc(-c2ccc3c(N)n[nH]c3c2)cc(N2C[C@@H](C(=O)NC3CCCCC3)CC[C@H]2C)n1
In short: as §1

encorafenib = compound: COC(=O)N[C@@H](C)CNc1nccc(-c2cn(C(C)C)nc2-c2cc(Cl)cc(NS(C)(=O)=O)c2F)n1 [encorafenib]
In short: as §1

[10] = compound: COC(=O)[C@H](CCSC)NC(=O)C1=C(C=C(C=C1)NC[C@H](CS)N)C2=CC=CC=C2
In short: as §1

Measured: log2 fold change

FADS3 (UniProt Q9Y5Q0)
UniProt Q9Y5Q0, sequence (Q9Y5Q0 whole entry, looked up): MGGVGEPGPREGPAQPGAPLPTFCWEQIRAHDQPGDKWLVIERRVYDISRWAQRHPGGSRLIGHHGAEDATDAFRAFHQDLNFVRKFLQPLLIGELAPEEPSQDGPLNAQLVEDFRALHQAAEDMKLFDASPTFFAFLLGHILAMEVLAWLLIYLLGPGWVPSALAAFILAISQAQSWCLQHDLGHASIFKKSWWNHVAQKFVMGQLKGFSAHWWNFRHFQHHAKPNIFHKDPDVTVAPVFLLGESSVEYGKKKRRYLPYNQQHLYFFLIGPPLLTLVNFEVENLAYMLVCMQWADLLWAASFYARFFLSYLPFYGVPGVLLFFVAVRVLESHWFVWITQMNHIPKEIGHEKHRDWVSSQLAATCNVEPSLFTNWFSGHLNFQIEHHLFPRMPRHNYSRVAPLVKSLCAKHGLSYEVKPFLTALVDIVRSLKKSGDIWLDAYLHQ
inactive: [1] -0.02 | volasertib 0.095 | [2] 0.013 | epoxomicin -0.016 | [3] 0.046 | [4] -0.116 | [5] -0.05 | rosiglitazone -0.019 | [6] -0.13 | [7] -0.231 | saracatinib 0.035 | sotrastaurin 0.037 | alvocidib -0.051 | Tubastatin A -0.061 | [8] 0.026 | defactinib 0.048 | rucaparib 0.024 | [9] -0.079 | encorafenib 0.02 | [10] 0.026

CYP51A1 (UniProt Q16850)
UniProt Q16850, sequence (Q16850 whole entry, looked up): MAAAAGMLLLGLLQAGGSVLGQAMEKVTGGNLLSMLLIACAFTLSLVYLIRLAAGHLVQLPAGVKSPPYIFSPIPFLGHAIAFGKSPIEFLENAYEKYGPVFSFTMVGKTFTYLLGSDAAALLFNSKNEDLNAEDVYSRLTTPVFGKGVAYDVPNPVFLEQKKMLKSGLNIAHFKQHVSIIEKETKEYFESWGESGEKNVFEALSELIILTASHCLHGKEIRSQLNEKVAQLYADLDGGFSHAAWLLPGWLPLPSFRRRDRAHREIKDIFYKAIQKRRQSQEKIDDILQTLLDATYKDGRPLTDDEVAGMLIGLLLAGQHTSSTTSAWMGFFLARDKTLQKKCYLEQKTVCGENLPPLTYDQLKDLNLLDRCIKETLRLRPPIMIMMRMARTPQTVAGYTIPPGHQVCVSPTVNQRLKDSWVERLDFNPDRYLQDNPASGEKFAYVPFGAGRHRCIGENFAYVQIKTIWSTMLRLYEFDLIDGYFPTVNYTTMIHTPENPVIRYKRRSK
inactive: [1] 0.019 | volasertib 0.132 | [2] 0.052 | epoxomicin -0.061 | [3] 0.058 | [4] 0.015 | [5] 0.015 | rosiglitazone -0.056 | [6] 0.072 | saracatinib -0.072 | sotrastaurin -0.029 | alvocidib 0.027 | Tubastatin A -0.024 | [8] 0.065 | defactinib 0 | rucaparib 0.162 | [9] 0.212 | encorafenib 0.029 | [10] -0.135
active: [7] -0.331

DDB1 (UniProt Q16531)
UniProt Q16531, sequence (Q16531 whole entry, looked up): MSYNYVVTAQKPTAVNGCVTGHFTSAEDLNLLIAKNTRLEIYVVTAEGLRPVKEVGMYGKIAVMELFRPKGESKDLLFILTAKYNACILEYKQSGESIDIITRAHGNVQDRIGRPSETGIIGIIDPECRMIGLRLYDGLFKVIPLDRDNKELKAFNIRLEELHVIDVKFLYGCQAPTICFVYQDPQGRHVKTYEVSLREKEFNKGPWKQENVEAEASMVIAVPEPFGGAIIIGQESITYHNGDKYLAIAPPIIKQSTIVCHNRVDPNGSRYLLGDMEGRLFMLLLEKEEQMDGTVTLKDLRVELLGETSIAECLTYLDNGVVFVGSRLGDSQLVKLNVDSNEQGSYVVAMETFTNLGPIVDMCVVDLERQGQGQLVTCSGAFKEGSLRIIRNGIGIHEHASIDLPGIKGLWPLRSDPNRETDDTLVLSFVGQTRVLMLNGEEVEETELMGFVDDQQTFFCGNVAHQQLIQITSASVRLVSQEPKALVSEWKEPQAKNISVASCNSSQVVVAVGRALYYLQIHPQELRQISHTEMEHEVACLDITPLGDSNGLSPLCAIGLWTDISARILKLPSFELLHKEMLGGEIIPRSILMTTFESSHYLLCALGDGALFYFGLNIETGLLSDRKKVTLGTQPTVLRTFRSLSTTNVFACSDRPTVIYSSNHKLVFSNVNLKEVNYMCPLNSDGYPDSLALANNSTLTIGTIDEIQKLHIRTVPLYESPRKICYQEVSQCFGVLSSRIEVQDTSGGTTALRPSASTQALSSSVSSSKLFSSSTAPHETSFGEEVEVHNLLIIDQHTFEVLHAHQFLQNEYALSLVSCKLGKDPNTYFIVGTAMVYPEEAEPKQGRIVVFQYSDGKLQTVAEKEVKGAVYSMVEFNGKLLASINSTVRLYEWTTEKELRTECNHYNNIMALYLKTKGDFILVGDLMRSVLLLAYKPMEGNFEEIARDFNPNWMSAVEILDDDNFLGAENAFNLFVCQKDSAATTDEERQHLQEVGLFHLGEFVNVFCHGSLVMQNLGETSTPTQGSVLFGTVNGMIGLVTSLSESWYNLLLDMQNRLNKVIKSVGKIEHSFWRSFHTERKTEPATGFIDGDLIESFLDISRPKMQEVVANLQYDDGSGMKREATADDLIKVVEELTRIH
inactive: [1] 0.045 | volasertib 0.036 | [2] -0.032 | epoxomicin -0.024 | [3] 0.021 | [4] 0.009 | [5] -0.005 | rosiglitazone -0.01 | [6] -0.028 | [7] 0 | saracatinib 0.04 | sotrastaurin 0.04 | alvocidib 0.004 | Tubastatin A -0.025 | [8] 0.001 | defactinib 0.002 | rucaparib -0.033 | [9] -0.035 | encorafenib 0.003 | [10] 0

CYFIP1 (UniProt Q7L576)
UniProt Q7L576, sequence (Q7L576 whole entry, looked up): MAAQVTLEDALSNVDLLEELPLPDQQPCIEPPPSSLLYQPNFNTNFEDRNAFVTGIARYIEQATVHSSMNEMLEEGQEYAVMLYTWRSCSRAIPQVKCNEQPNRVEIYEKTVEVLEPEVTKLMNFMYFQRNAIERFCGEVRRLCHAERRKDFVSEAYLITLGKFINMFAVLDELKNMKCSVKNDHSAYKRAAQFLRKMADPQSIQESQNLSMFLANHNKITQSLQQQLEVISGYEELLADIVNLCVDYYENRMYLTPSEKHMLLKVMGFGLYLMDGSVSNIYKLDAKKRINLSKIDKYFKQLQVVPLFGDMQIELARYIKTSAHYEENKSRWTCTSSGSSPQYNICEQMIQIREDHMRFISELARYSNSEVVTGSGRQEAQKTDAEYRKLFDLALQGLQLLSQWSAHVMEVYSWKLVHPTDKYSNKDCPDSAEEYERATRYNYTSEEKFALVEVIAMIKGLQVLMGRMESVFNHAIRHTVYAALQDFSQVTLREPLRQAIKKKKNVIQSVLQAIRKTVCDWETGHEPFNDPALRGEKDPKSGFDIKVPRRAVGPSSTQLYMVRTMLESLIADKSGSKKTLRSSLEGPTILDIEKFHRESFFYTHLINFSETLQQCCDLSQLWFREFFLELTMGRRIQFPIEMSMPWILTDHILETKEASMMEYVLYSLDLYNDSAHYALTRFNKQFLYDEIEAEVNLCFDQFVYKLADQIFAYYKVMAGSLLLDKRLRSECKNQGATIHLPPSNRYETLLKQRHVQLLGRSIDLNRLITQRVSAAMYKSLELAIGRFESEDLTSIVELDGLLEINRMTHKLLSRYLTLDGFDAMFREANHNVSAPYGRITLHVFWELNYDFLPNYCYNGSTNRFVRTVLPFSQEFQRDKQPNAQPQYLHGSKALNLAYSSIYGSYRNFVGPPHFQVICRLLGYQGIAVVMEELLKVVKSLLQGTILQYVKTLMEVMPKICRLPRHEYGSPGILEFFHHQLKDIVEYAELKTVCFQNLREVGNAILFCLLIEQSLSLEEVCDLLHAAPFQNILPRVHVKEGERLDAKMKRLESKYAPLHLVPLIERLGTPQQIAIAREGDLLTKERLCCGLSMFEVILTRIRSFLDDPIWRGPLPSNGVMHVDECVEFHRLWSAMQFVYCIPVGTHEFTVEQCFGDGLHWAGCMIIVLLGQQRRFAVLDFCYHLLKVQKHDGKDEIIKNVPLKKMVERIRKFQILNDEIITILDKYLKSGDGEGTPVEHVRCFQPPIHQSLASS
inactive: [1] -0.011 | [2] 0.046 | epoxomicin 0.02 | [3] -0.008 | [4] 0.011 | [5] 0.024 | rosiglitazone 0.045 | [6] 0.001 | [7] -0.034 | saracatinib -0.023 | sotrastaurin -0.026 | alvocidib -0.038 | Tubastatin A 0.006 | [8] -0.001 | defactinib -0.049 | rucaparib 0.025 | [9] 0 | encorafenib -0.005 | [10] -0.013
active: volasertib -0.233

DNAAF2 (UniProt Q9NVR5)
inactive: [1] 0.11 | volasertib -0.113 | [2] -0.031 | epoxomicin -0.012 | [3] 0.029 | [4] 0.095 | [5] 0 | rosiglitazone -0.06 | [6] 0.042 | saracatinib 0.048 | sotrastaurin 0 | alvocidib -0.065 | Tubastatin A -0.042 | [8] 0.01 | defactinib -0.142 | rucaparib 0.031 | [9] -0.033 | encorafenib 0.026 | [10] 0.043
active: [7] -0.279

FAM122A (UniProt Q96E09)
active: [4] -0.426 | [7] -0.699
inactive: [1] -0.042 | volasertib -0.054 | [2] 0.006 | epoxomicin -0.141 | [3] -0.029 | [5] -0.043 | rosiglitazone 0.064 | [6] -0.081 | saracatinib -0.005 | sotrastaurin -0.027 | alvocidib 0 | Tubastatin A 0.096 | [8] -0.09 | defactinib -0.018 | rucaparib 0.015 | [9] 0.017 | encorafenib -0.016 | [10] 0.056

DTNBP1 (UniProt Q96EV8)
UniProt Q96EV8, sequence (Q96EV8 whole entry, looked up): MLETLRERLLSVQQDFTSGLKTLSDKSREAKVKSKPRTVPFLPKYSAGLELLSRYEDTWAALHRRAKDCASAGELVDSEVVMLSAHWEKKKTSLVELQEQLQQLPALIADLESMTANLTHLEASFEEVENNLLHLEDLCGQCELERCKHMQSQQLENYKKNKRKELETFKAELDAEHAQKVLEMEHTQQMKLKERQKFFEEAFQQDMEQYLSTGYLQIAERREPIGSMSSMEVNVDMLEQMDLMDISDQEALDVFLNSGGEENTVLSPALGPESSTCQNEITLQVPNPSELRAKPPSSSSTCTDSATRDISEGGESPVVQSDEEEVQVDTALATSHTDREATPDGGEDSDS
inactive: [1] -0.017 | volasertib 0.009 | [2] -0.002 | epoxomicin 0.048 | [3] 0.026 | [4] -0.086 | [5] -0.009 | rosiglitazone 0.016 | [6] -0.028 | [7] 0.01 | saracatinib -0.072 | sotrastaurin 0.026 | alvocidib -0.041 | Tubastatin A 0.023 | [8] 0 | defactinib -0.054 | rucaparib -0.015 | [9] 0.005 | encorafenib 0.014 | [10] 0.054

CTSL (UniProt P07711)
inactive: [1] -0.124 | volasertib -0.247 | [2] -0.045 | epoxomicin 0.017 | [3] 0.014 | [4] 0.196 | [5] -0.074 | rosiglitazone -0.037 | [6] 0.019 | [7] -0.306 | saracatinib 0.113 | sotrastaurin 0.05 | alvocidib 0.085 | Tubastatin A 0.038 | [8] 0.024 | defactinib 0.032 | rucaparib 0.049 | [9] 0.018 | encorafenib -0.008 | [10] 0.02

EED, A0A5F9ZI63
inactive: [1] -0.052 | volasertib -0.055 | [2] -0.159 | epoxomicin -0.032 | [3] -0.001 | [4] 0.068 | [5] -0.099 | rosiglitazone 0.054 | [6] 0.045 | [7] 0.209 | saracatinib 0.008 | sotrastaurin -0.065 | alvocidib 0.037 | Tubastatin A -0.041 | [8] -0.057 | defactinib -0.04 | rucaparib 0.125 | [9] -0.052 | encorafenib 0.025 | [10] -0.05

CTSA (UniProt P10619)
active: [1] -1.24 | volasertib -1.57 | [7] -1.44
inactive: [2] -0.037 | epoxomicin -0.003 | [3] -0.031 | [4] 0.018 | [5] 0.011 | rosiglitazone -0.017 | [6] -0.007 | saracatinib 0.056 | sotrastaurin 0.089 | alvocidib 0.04 | Tubastatin A -0.015 | [8] 0.06 | defactinib 0.022 | rucaparib -0.041 | [9] 0.002 | encorafenib 0.057 | [10] 0.065

DYNC1I2 isoform 2 (UniProt Q13409)
UniProt Q13409, sequence (Q13409 whole entry, looked up): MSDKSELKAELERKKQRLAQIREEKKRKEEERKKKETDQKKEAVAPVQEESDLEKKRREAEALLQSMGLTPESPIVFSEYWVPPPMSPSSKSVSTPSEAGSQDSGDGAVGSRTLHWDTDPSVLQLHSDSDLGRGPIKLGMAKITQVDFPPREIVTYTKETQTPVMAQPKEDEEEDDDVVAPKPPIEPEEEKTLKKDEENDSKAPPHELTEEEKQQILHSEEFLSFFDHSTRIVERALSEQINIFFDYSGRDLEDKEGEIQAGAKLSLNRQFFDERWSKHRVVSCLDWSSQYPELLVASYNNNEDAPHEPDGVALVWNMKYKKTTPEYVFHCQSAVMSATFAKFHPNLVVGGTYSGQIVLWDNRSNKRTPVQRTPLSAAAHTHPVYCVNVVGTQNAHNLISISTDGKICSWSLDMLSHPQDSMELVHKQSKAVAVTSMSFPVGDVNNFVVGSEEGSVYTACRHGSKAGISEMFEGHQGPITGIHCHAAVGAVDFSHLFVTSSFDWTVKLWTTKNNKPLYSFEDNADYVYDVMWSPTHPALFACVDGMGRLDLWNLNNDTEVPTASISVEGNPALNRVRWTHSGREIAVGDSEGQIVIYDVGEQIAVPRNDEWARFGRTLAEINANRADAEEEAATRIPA
inactive: [1] 0.012 | volasertib 0.045 | epoxomicin -0.06 | [3] 0.086 | rosiglitazone -0.022 | sotrastaurin 0.062 | alvocidib 0 | Tubastatin A -0.028 | [8] -0.021 | rucaparib -0.034 | encorafenib -0.108

ENTPD7 (UniProt Q9NQZ7)
UniProt Q9NQZ7, sequence (Q9NQZ7 whole entry, looked up): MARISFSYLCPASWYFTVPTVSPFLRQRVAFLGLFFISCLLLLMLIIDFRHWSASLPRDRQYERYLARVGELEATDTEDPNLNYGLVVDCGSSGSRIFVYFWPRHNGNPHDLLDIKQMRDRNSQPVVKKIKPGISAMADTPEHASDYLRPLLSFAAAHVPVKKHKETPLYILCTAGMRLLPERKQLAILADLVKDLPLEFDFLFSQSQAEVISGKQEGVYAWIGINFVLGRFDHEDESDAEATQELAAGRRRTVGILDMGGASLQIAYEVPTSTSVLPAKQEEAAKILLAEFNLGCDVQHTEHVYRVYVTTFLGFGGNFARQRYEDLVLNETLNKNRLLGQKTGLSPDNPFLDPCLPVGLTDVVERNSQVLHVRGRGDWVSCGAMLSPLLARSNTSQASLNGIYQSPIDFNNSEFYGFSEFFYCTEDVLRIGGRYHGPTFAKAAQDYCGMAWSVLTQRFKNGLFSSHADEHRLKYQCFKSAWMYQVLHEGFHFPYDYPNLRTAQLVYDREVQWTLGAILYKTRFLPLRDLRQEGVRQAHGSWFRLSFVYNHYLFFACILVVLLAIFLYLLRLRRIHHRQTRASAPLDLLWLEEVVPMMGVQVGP
inactive: [1] -0.204 | volasertib -0.233 | [2] 0.08 | epoxomicin 0.032 | [3] 0.032 | rosiglitazone 0.061 | [6] -0.021 | saracatinib 0.155 | sotrastaurin 0.17 | Tubastatin A 0.064 | [8] -0.162 | rucaparib -0.078 | [9] 0.136 | encorafenib -0.26
